Assay results reported in PubChem BioAssay AID1012 (Sanford-Burnham Center for Chemical Genomics, 2008).
Among all 200,000 compounds or so, about 520 (0.26%) were called active. The sample holds actives, similar compounds and a random draw of the others, so the mix is not that of the screen. Unmarked numbers belong to inactive results.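 The calls were made as follows: active = tissue-nonspecific alkaline phosphatase inhibition above about 50% at 20 µM in the single-dose screen (limit read from the data); inactive = the rest.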

These compounds were tested against Alkaline phosphatase, tissue-nonspecific isozyme (Homo sapiens) (UniProt P05186) (assay: human TNAP enzyme inhibitors, primary screen, biochemical, luminescent, no phosphate acceptor, uHTS (AID 1012;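 also: 0% = DMSO negative control and 100% = EDTA positive control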)). Conditions: purified TNAP, CDP-star luminescence, 30 min; at 20 µM; active compounds read high.
Chain of Alkaline phosphatase, tissue-nonspecific isozyme (Homo sapiens) (P05186 whole entry, looked up): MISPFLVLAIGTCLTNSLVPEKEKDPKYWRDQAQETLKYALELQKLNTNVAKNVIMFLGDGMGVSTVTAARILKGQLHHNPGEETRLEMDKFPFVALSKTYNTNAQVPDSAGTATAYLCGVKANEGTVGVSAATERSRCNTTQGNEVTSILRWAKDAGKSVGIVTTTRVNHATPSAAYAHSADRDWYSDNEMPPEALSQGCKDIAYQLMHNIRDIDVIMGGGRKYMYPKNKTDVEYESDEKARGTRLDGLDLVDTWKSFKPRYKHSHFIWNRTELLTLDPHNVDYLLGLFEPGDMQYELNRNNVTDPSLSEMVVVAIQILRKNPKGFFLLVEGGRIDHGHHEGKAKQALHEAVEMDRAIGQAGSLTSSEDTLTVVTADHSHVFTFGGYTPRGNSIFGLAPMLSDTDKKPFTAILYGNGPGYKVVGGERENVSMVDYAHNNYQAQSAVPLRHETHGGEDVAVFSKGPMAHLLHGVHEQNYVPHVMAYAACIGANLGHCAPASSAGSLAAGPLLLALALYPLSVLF

| Structure (SMILES) | inhibition |
| --- | --- |
| COc1ccc(-c2[nH]ncc2CN(C)Cc2cc(C)[nH]n2)c(F)c1 | 46.2% |
| CC(C)(C)C1CCC(OC(=O)CCC(=O)Nc2ccccc2)CC1 (stereo unspecified) | -5.1% |
| COCCNC(=O)NC(=O)COC(=O)C1(c2ccc(Cl)cc2)CC1 | -9.9% |
| O=S(=O)(NCCc1ccncc1)c1ccccc1 | -12% |
| CC1CN(/C=C/C(=O)C(F)(F)F)CC(C)O1 (stereo unspecified) | -8.2% |
| C/C(CC(=O)N1CCN(C=O)CC1)=N\NC(=O)c1ccc(Br)cc1 | 0.3% |
| COCCNC(=O)c1ccccc1NS(=O)(=O)c1ccc(C)c([N+](=O)[O-])c1 | -7.3% |
| CCC(C)NC(=O)CSC1=Nc2ccccc2C2=NC(CCC(=O)NCc3ccco3)C(=O)N12 (stereo unspecified) | -11% |
| CC(=O)NC(=S)NNC(=O)c1ccc(Br)cc1 | -155% |
| COc1ccc(NS(=O)(=O)c2cc(NC(=O)/C=C/c3cc(OC)c(OC)c(OC)c3)ccc2N2CCCCC2)cc1 | -3.9% |
| Cc1ccnc2nc(C(=O)Nc3nnc(-c4ccccc4)o3)nn12 | 52.3% (active) |
| CCCC(=O)Nc1nnc(-c2ccccc2)o1 | -7.1% |
| CCCc1[nH]nc2c1C(C1CC=CCC1)C(C#N)=C(N)O2 (stereo unspecified) | 50.5% (active) |
| CC(C)(C)OC(=O)N1CCC(NC(=O)c2[nH]cnc2C(=O)N[C@@H](Cc2ccccc2)C(=O)OCc2ccccc2)CC1 | -3.5% |
| c1nnc2c3c4c(sc3ncn12)CCC4 | -10.6% |
| O=C(C(=O)N1CCc2ccccc2C1)N1CCc2ccccc2C1 | -5.7% |
| CC(C)(C)C1CCC(=NNC(=O)c2cc(-c3ccccc3)n[nH]2)CC1 (stereo unspecified) | 62.6% (active) |
| O=C1CSC(c2ccccc2)N1c1nc(-c2ccc(Cl)cc2Cl)cs1 (stereo unspecified) | -10% |
| Cc1ccc(NC(=O)CN2CCCCC2)c2c1CC(C)(C)O2 | -3% |
| O=C(NCc1ccccc1)C1CCCN(S(=O)(=O)c2cccs2)C1 (stereo unspecified) | -5.5% |
| Cc1cc(C)n2nc(SCC(=O)NC(=O)NCc3ccco3)nc2n1 | -9.4% |
| CCOC(=O)C1=C(C)NC(=S)NC1c1cccs1 (stereo unspecified) | -12.7% |
| CC(Oc1ccccc1)C(=O)Nc1oc(-c2ccco2)c(-c2ccco2)c1C#N (stereo unspecified) | -18.5% |
| CC(C)Cc1nn2c(=O)cc(O)nc2s1 | -13.8% |

| Structure (SMILES) | inhibition |
| --- | --- |
| CN(C)C=NC(=O)c1cccn1-c1ncc(C(F)(F)F)cc1Cl | -14% |
| COc1ccc(-c2[nH]ncc2CN(C)Cc2cccnc2)c(F)c1 | 64.9% (active) |
| COc1ccc(N2CCN(c3ccc([N+](=O)[O-])nc3)CC2)cc1 | -7.2% |
| COc1cc2c3c(c1)/C(=C1/SC(=S)NC1=O)C(=O)N3C(C)(C)C=C2C | 21.4% |
| CCN1CCN(c2ccc(NC(=O)c3cnccn3)cc2)CC1 | -10.4% |
| COc1ccc(C(=O)Nc2cccc(S(C)(=O)=O)c2)cc1 | -11% |
| COc1ccccc1NC(=O)C1=C(C)Nc2nc3ccccc3n2C1c1cccs1 (stereo unspecified) | -6.2% |
| CC(C)(C)C(=O)N1CCC[C@@]1(CO)C(=O)O | -10.8% |
| CN(C)C(CNC(=O)c1ccc(S(=O)(=O)NCc2ccco2)cc1)c1ccccc1 (stereo unspecified) | 7.7% |
| O=C(CSc1nnc(C2CC2)n1Cc1ccccc1)Nc1cccnc1Cl | -1.5% |
| COc1ccc(Cn2c(-c3ccc(Cl)cc3)c[n+]3ccccc23)cc1 | -2.5% |
| COc1ccc(-c2noc(CN(C)S(=O)(=O)c3ccc(C)cc3)n2)cc1 | -8.5% |
| CCCOc1ccccc1-c1nc(SCCC(=O)O)n[nH]1 | 8.1% |
| CCOc1ccc(C(c2c(C)[nH][nH]c2=O)c2c(C)[nH][nH]c2=O)cc1OCC | 58.2% (active) |
| O=C(c1ccc(OC2CCN(Cc3ccccn3)CC2)cc1)N1CCCCCC1 | -6% |
| O=C(COC(=O)/C=C/c1cn(-c2ccccc2)nc1-c1cccnc1)Nc1ccc(Cl)cc1Cl | -8.8% |
| O=C(CSc1nnc(-c2ccncc2)n1-c1ccc(Cl)cc1)Nc1ccc(C(=O)O)cc1 | 0.2% |
| COC1=CCC2([N+](=O)[O-])CN(CC(=O)O)CC1([N+](=O)[O-])C2 (stereo unspecified) | -11.9% |
| Cc1ccc(C(=O)OC2CCCN(C)C2)cc1 (stereo unspecified) | -10.2% |
| CCN(c1ccccc1)S(=O)(=O)c1ccc(N)cc1 | -17.8% |
| CC1CCC(NC(=O)C2c3ccccc3C(=O)N2Cc2ccc3c(c2)OCO3)CC1 (stereo unspecified) | -16.3% |
| Cn1cnnc1Sc1ccc(S(C)(=O)=O)cc1[N+](=O)[O-] | -1.9% |
| S=c1[nH]nc2c3c4c(sc3ncn12)CCCC4 | 58% (active) |
| COC(=O)[C@H]1Cc2cnoc2C[C@]1(C)C(=O)O | -8% |

| Structure (SMILES) | inhibition |
| --- | --- |
| COc1ccc(/C=N/NC(=O)c2ccncc2)cc1CN1CCCc2ccccc21 | -28.5% |
| O=C(Nc1ccccc1C(=O)N1CCOCC1)c1ccc(CSc2ccccc2)cc1 | -8.4% |
| CCOc1ccc2nc(C(=O)N3CCCC(C)C3)sc2c1 (stereo unspecified) | 1.7% |
| CCCc1nc(SCC(=O)Nc2ccc(S(=O)(=O)N(C)C)cc2)c2ccccc2n1 | 17.6% |
| O=C(CSc1nc(O)c(Cc2ccccc2)c(=O)[nH]1)Nc1nc2c(s1)CCCC2 | -7.1% |
| O=C(Cn1c(N2CCN(C/C=C/c3ccccc3)CC2)nc2ccccc21)c1ccccc1 | 5.4% |
| C=CCN(Cc1nc(-c2cc(OC)c3c(c2)OCO3)oc1C)C1CCS(=O)(=O)C1 (stereo unspecified) | -9.3% |
| O=C(Nc1nnc(Cc2ccccc2)s1)c1cnccn1 | -2.7% |
| COc1ccc(C)cc1NC(=O)NCc1ccccn1 | -12.1% |
| O=C(OCc1nc2ccccc2[nH]1)C1CCCCC1 | -36% |
| NNC(=O)c1ccc(Cl)cc1Cl | -3.9% |
| CCCN(CC1COc2ccccc2O1)C(=S)Nc1ccc(C)cc1 (stereo unspecified) | -16% |
| CC(C)CNC(=S)Nc1ccc(F)cc1 | -5.6% |
| O=C(Cn1c2[n+](c3ccc(C(F)(F)F)cc31)CCCCC2)Nc1c(F)cccc1F | -6.3% |
| CN(Cc1cc2cc(F)ccc2[nH]1)Cc1nc(-c2cnccn2)no1 | -8.7% |
| Cc1cc(C(=O)COc2ccccc2[N+](=O)[O-])c(C)n1-c1cccc(S(=O)(=O)N2CCOCC2)c1 | -9.7% |
| O=C(NCc1ccc(F)cc1)C(c1ccccc1)N(C(=O)c1csnn1)C1CC1 (stereo unspecified) | -11.9% |
| Cc1ccc(S(=O)(=O)N2CCN(C(=O)c3cccs3)CC2)cc1 | -7.6% |
| Cc1cc(OCC(=O)NC2CCN(C)CC2)ccc1[N+](=O)[O-] | -25.3% |
| COc1ccc(OC)c(S(=O)(=O)Nc2cccc(-c3ccc4nncn4n3)c2)c1 | -5.3% |
| O=C(Nc1ccc(N2CCOCC2)cc1)c1ccc(-c2ccccc2[N+](=O)[O-])o1 | 8.7% |
| CC(=O)c1ccc(NC(=O)CSC(=S)N2CCCC2)cc1 | -5.7% |
| COc1ccc(-n2c(SC)nc(O)cc2=O)cc1 | -11.9% |
| CCOc1cc(N2CCOCC2)c(OCC)cc1NC(=O)c1ccc(C)s1 | -8.9% |

| Structure (SMILES) | inhibition |
| --- | --- |
| COc1ccc(Cl)cc1NC(=O)[C@@H]1CCCN1C(=O)c1cccs1 | -0.4% |
| Cc1ccccc1NC(=O)c1nn(-c2ccc(F)c(F)c2)ccc1=O | -8.3% |
| O=C(NCCc1ccccc1)C1CCC(Cn2c(=O)c3ccccc3n(Cc3cccnc3)c2=O)CC1 (stereo unspecified) | -0.3% |
| CCN(c1ccccc1)S(=O)(=O)c1cccc(C(=O)O)c1 | -2.9% |
| Cc1[nH][nH]c(=O)c1C(c1ccc(-c2ccc(Cl)cc2)o1)c1c(C)[nH][nH]c1=O | -57.7% |
| CC(C)CCC(C)NC(=O)c1ccc2nccnc2c1 (stereo unspecified) | -12.5% |
| O=C(Cc1ccccc1)Nc1cccc(C(=O)N/N=C/c2ccco2)c1 | -4.3% |
| O=C(COC(=O)CSc1nnc(-c2ccc(Cl)cc2)o1)Nc1cc(Cl)cc(Cl)c1 | -10.5% |
| Cc1ccnc(NC(=O)c2ccc(Cl)c([N+](=O)[O-])c2)c1 | -11.1% |
| CC(C)(C)C1CCC(=NNC(=O)c2ccc(Br)o2)CC1 (stereo unspecified) | 4.2% |
| Cc1[nH][nH]c(=O)c1C(c1ccc2c(c1)OCO2)c1c(C)[nH][nH]c1=O | 45.5% |
| O=C(Cc1c[nH]c2ccccc12)N/N=C/c1cccc(F)c1 | -1% |
| COC(=O)/C(=C1\Oc2ccc(C(C)(C)C)cc2S1)C(F)(F)F | 0.6% |
| COc1ccc(NC(=O)c2cc3nc(-c4ccccc4)cc(C)n3n2)cc1OC | -14.7% |
| Cc1ccc(NC(=O)COC(=O)CCc2nc3ccccc3n2-c2ccccc2)c(C)c1 | -12.9% |
| CC1=CC2=NC(=O)CC(C)(C(=O)N(CC(=O)NC(C)(C)C)Cc3ccccc3)N2C=C1 (stereo unspecified) | -13% |
| CC1=NN(c2ccccc2)C(=O)C1C(=O)c1ccc([N+](=O)[O-])cc1 (stereo unspecified) | -4.4% |
| Cc1cccc(NC(=S)NCCc2ccc(F)cc2)c1C | -8.2% |
| O=C(NC(=S)Nc1ccc(S(=O)(=O)Nc2ncccn2)cc1)c1cccc(Br)c1 | 5.9% |
| Cc1ccc(NC(=O)c2sccc2C)cc1[N+](=O)[O-] | -4.3% |
| CCS(=O)(=O)n1nc(-c2ccc(OC)cc2)nc1SC | 66% (active) |
| c1ccc2c(NC3C4CC5CC(C4)CC3C5)nc(N3CCOCC3)nc2c1 (stereo unspecified) | -15.9% |
| CC1CCN(CC(=O)c2c[nH]c3ccccc23)CC1 | -9.1% |
| CCn1c(CNS(=O)(=O)c2ccc(Cl)cc2)n[nH]c1=S | 24.7% |
